# GLP-1R inv ag: GLP-1 receptor (human) inverse agonism; P43220; 410,000 compounds, 1.6% hits; HEK293 GLP-1R CRE-luciferase, luminescence, 24 h; GLP-1R form is constitutively active; AID 624417; Potency, µM (top dose mostly 38.3 µM), for inactives: top-dose activity change, negative = inhibition, hits mostly inhibitors; note: % is set by controls: 0 for no effect and ±100 for the full control effect; nearly all actives have a fitted effect of over 55% in size
# Target sequence (P43220 whole entry, looked up): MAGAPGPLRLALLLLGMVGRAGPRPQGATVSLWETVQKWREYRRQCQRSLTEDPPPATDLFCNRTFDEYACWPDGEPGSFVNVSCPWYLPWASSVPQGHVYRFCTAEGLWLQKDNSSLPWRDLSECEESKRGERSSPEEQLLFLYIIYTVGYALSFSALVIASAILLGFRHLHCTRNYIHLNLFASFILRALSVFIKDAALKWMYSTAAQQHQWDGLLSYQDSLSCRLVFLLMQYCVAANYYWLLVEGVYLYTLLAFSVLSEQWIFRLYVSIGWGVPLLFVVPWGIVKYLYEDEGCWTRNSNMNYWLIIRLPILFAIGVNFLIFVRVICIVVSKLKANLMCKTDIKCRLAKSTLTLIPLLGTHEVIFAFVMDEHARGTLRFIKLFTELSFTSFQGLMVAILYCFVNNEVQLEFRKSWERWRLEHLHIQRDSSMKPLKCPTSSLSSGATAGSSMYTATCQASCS
#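 HEK293 cells stably co-expressing a cAMP-responsive luciferase reporter and constitutively active GLP-1R were seeded, incubated 12 h, then exposed to compounds for 24 h at 37 C. Luminescence was read 12 min after detection reagent; inverse agonists lower signal.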
# PTHR1 agonist: activates the human parathyroid hormone receptor PTHR1; HEK293 GP2 PTHR1 cells, GloSensor cAMP luminescence, 1 h; AID 743266; 410,000 compounds, 0.075% hits; Potency, µM (doses to about 115 µM), for the others: at the highest dose activation, most hits filed as activators; note: nearly all actives have a fitted effect of over 55% in size
#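 HEK-293-derived GP2 cells expressing PTHR1 and a GloSensor cAMP reporter, 3,000/well, plated overnight, given luciferin plus IBMX (each 0.5 mM as added) for 1 h at 37 °C, then compound for 1 h at 37 °C. Luminescence was read after 15 min at room temperature.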
# GLP1R cytotox: cytotoxic in the GLP-1 receptor inverse agonist counter-screen. HEK293 cAMP-luciferase reporter cells, luminescence, 24 h. Potency, µM (doses to about 38.3 µM), inactives show at the top dose activity change, negative = inhibition, hits mostly inhibitors. 410,000 compounds, 0.13% hits. AID 624418;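 note: loss of luciferase light is scored as toxicity; % is set by controls: 0 for no effect and ±100 for the full control effect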
#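 Cells in DMEM/10% Nu serum/1% pen-strep, 1536-well format. Pre-incubated 12 h, dosed with 23 nL compound, incubated a further 24 h. Luciferase detection, 12 min at room temp, luminescence.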
# GLP1R ag: GLP-1 receptor (human) agonism; HEK293 GLP-1R CRE-luciferase, luminescence, 4-6 h; cells express a hypersensitive GLP-1R form; Potency, µM (titrated, usually from 45.6 µM), for the others: top-dose activation, actives largely listed as activators; 380,000 compounds, 0.007% hits; P43220; note: % of control where 0% means no effect
# An asterisk follows results filed as active; i = inactive; ? = inconclusive; / = no result shown; [ ] = dose if it differs, or a comment. A selection: hits, their analogues and other compounds. The true share with any hit is near 1.7%. Calls come from the whole dose curve; as a rule, active = well fitted curve in the direction sought with a large enough effect; inconclusive = small, poorly fitted or top-dose-only effect, or another doubt; inactive = no such curve, though single readings can be large; an effect the other way counts as inactive or inconclusive. Potency is the fitted concentration of half-maximal effect.
SMILES,GLP-1R inv ag,PTHR1 agonist,GLP1R cytotox,GLP1R ag
COC(=O)N/N=C/c1cn(CCCOc2ccccc2)c2ccccc12,10µM*,-96%,7%,4%
Cc1cccc(NC(=O)Cn2nc(C)c3nn(-c4ccc(Cl)cc4)c(C)c3c2=O)c1C,10%,-74%,-1%,/
COc1ccccc1CNC(=O)c1cnc2sc(N3CCCCCC3)nn2c1=O,0%,-10%,0%,/
CN1CCN(CCCNC(=O)c2ccc3c(c2)N(Cc2ccc(F)cc2)CCS3)CC1,5.6µM*,i,-27%,14%
Cc1ccccc1OCCC(=O)Nc1ccc(S(=O)(=O)N(C)C2CCN(C)CC2)cc1,?,i,-2%,5%
CCC(C)NC(=O)CO/N=C/c1ccccc1OC(F)F (centres undefined),17%,i,16%,3%
Cc1ccc(C23CC4CC(CC(NC(=O)N5CCN(C)CC5)(C4)C2)C3)cc1,?,i,-2%,-3%
COc1ccc(-c2nc3scc(CCNS(=O)(=O)c4ccc(Oc5ccccc5)cc4)n3n2)cc1OC,57%,i,0%,/
COc1cc(C(=O)N(Cc2ccccc2)c2cccc(C)c2)ccc1OC(F)F,11µM*,-50%,9%,8%
Cc1onc(-c2ccccc2)c1C(=O)OCC(=O)Nc1ccc(Cl)cc1,11µM*,-40%,-8%,0%
Cc1ccc(-c2onc(C)c2C)cc1S(=O)(=O)Nc1ccc(Cl)cn1,-3%,-40%,-2%,/
COCCNc1nc(NCc2ccccc2OC)c2sccc2n1,?,-21%,-2%,4%
CCOCCCNC(=O)c1ccc(-n2c(-c3ccccc3)cc3c2CCCCC3)cc1,0%,-2%,2%,/
CN1/C(=C\C(=S)Nc2ccccc2)C(C)(C)c2ccccc21,11µM*,-24%,?,12%
CCOC(=O)c1c(C)c(-c2ccccc2)n(CC(=O)Nc2cc(OC)cc(OC)c2)c1C,?,6%,-5%,-1%
O=C1C(Cl)=C(NCCN2CCCCC2)C(=O)c2ccccc21,11µM*,-82%,?,-7%
CC1CCN(CCCCOc2ccc([N+](=O)[O-])cc2)CC1,-17%,i,-1%,-1%
COc1ccc(-c2onc(C)c2C)cc1S(=O)(=O)N1c2ccccc2CC1C (centres undefined),5%,-86%,0%,/
CCN1C(=O)c2ccccc2S(=O)(=O)c2ccc(C(=O)NCc3ccccc3)cc21,8%,-5%,4%,0%
CCOc1ccc(OCC)c(NC(=O)CN2CCN(c3cc(C)ccc3C)CC2)c1,13µM*,-14%,?,0%
Cc1ccc(C)c(N2CCN(S(=O)(=O)c3c(C(=O)N4CCC(C)CC4)c(C)n(C)c3C)CC2)c1,?,-5%,-24%,/
Cn1nc(C(=O)Nc2sc3c(c2C#N)CCCC3)ccc1=O,0%,45µM*,5%,0%
COc1cc(C(C[N+](=O)[O-])c2c(N)n(C)c(=O)n(C)c2=O)ccc1O (centres undefined),-20%,-41%,-4%,-3%
COc1cccc(NC(=O)N2CCc3nc(NCc4cccc(Oc5ccccc5)c4)ncc3C2)c1,10µM*,-87%,-22%,-1%
CCc1ccc(NC(=O)C(CC)n2c(=O)c(-c3ccccc3NC(C)=O)nc3ccccc32)cc1 (centres undefined),11µM*,i,-23%,/
SMILES,GLP-1R inv ag,PTHR1 agonist,GLP1R cytotox,GLP1R ag
Cc1ccc(S(=O)(=O)N(C)c2ccc(OCc3cccc(C)c3)cc2)cc1,2.8µM*,-12%,10%,-8%
CCC(C(=O)Nc1cc(F)ccc1F)n1nc(C)c2c(C)n(-c3ccc(C)cc3)nc2c1=O (centres undefined),10µM*,-43%,-8%,4%
O=C(Nc1ccc(F)c(Cl)c1)Nc1csc2ccccc12,?,-23%,?,0%
CN=C1C=CC(=C(c2ccc(N(C)C)cc2)c2ccc(N(C)C)cc2)C=C1,/,/,/,-4%
COc1cc2ccccc2cc1C(=O)N1CCc2ccccc21,7.9µM*,-27%,?,2%
Cc1ccc(Cn2cc(C(=O)c3ccc4c(c3)OCO4)c(=O)c3cc(C)ccc32)cc1,?,-9%,-5%,/
Cc1cccc(-c2nc(CN3CCCC(C(=O)NC4CCCCC4)C3)c(C)o2)c1 (centres undefined),3.5µM*,?,?,4%
C=CCn1c(NCc2ccccc2O)nc2ccccc21,?,i,-8%,2%
O=C(Nc1ccccc1)Nc1ccc(-n2ccc(C(F)(F)F)n2)cc1,7.1µM*,-2%,-22%,10%
CCN(C(=O)CSc1nc2n[nH]c(C)c2c(=N)n1-c1cccc(OC)c1)c1cccc(C)c1,?,i,-19%,/
CCN(CC)C(=O)c1sc2c(c1C)c(=O)n(-c1ccc(C)c(C)c1)c(=O)n2Cc1cccc(Cl)c1,5µM*,9%,0%,/
Cc1ccc(-c2cc3c(nn2)-c2ccccc2C3=O)cc1,1.4µM*,-90%,1%,-2%
COc1ccc(SC[C@H](C)CN2CC[C@H](NC(=O)OCc3ccccc3)CCC2=O)cc1,10µM*,-37%,16%,12%
COC(=O)[C@@H]1C[C@]2(OC(=O)c3ccccc3)C=CC(=O)C[C@@H]2N1C(=O)OCc1ccccc1,7.1µM*,-94%,0%,-6%
Cc1ccc(O)c(CN(C)Cc2cc(C)ccc2O)c1,13µM*,i,-21%,6%
COc1ccc(NC(=O)NCCCCc2ccccc2)cc1,6.3µM*,i,1%,1%
CC(=O)Nc1cc(C(=O)NCc2ccc(F)cc2)ccc1Sc1ccc(C)cc1,?,-7%,-5%,/
O=C(C1=C[C@H](c2ccc(C(F)(F)F)cc2)C[C@H](OCc2ccc(CO)cc2)O1)N1CCN(Cc2ccc3c(c2)OCO3)CC1,10µM*,-13%,-11%,-1%
O=C(NCCN1CCN(c2ccccc2)CC1)Nc1cccc(Cl)c1,2.5µM*,-10%,-19%,23%
CN(Cc1cccc(F)c1)C(=O)c1cccc(S(=O)(=O)N2CCN(Cc3ccccc3)CC2)c1,?,-31%,0%,-3%
Cn1c2c(c(=O)n(C)c1=O)C(c1cccc(O)c1)CC(=O)N2 (centres undefined),3%,-7%,3%,-1%
Cc1cccc(-c2cccc(NC(=O)C3CCCN(C(=O)c4cccnc4)C3)c2)c1 (centres undefined),?,i,-15%,9%
COc1ccc(/C=C2\OC(=O)c3c(OC)cccc32)cc1OC,208%,-15%[57.5 µM],389%,5µM*
Cc1ccc(CNC(=O)CO/N=C/c2ccc(C(C)(C)C)cc2)cc1,?,-61%,-21%,-3%
CCOC(=O)c1c(C)nc2ccc(Cl)cc2c1-c1ccccc1,10µM*,i,-7%,?

# Screening data deposited in PubChem BioAssay by National Center for Advancing Translational Sciences (NCATS).
